First the molecules themselves.
B1: GUGCGUA (DNA:RNA)
RNA: GGGAGACCGGAAUUCAGAUUGUCCGUGCGUAUUAAAUCCCGUCGUAGCCACCA
DNA 1: CAATCTGAATTCCGGTCTCCC
DNA 2: TGGTGGCTACGACGGGATT
B2: CGUGGAA (DNA:RNA)
RNA: B1 RNA with G25C, U26G, G27U, C28G, U30A
DNA 1: CAATCTGAATTCCGGTCTCCC
DNA 2: TGGTGGCTACGACGGGATT
B3: CCCGACG (DNA:RNA)
RNA: GGGAGACCGGAAUUCAGAUUGUCCCCCGACGUUAAAUCCCGUCGUAGCCACCA
DNA 1: CAATCTGAATTCCGGTCTCCC
DNA 2: TGGTGGCTACGACGGGATT
B4: CGAGUCG (DNA:RNA)
RNA: B3 RNA with C26G, C27A, A29U
DNA 1: CAATCTGAATTCCGGTCTCCC
DNA 2: TGGTGGCTACGACGGGATT
B5: UCGCCGA (DNA:RNA)
RNA: B1 RNA with G25U, U26C, G29C, U30G
DNA 1: CAATCTGAATTCCGGTCTCCC
DNA 2: TGGTGGCTACGACGGGATT
B6: AAGUACG (DNA:RNA)
RNA: B3 RNA with C25A, C26A, C27G, G28U
DNA 1: CAATCTGAATTCCGGTCTCCC
DNA 2: TGGTGGCTACGACGGGATT
B7: GGGCAUA (DNA:RNA)
RNA: B1 RNA with U26G, G29A
DNA 1: CAATCTGAATTCCGGTCTCCC
DNA 2: TGGTGGCTACGACGGGATT
B8: GGGCAUG (DNA:RNA)
RNA: B1 RNA with U26G, G29A, A31G
DNA 1: CAATCTGAATTCCGGTCTCCC
DNA 2: TGGTGGCTACGACGGGATT
B9: GGGGCAU (DNA:RNA)
RNA: B1 RNA with U26G, C28G, G29C, U30A, A31U
DNA 1: CAATCTGAATTCCGGTCTCCC
DNA 2: TGGTGGCTACGACGGGATT
B10: CGGGCAU (DNA:RNA)
RNA: B3 RNA with C26G, C27G, A29C, C30A, G31U
DNA 1: CAATCTGAATTCCGGTCTCCC
DNA 2: TGGTGGCTACGACGGGATT
B11: GGGCAUU (DNA:RNA)
RNA: B1 RNA with U26G, G29A, A31U
DNA 1: CAATCTGAATTCCGGTCTCCC
DNA 2: TGGTGGCTACGACGGGATT
B12: GGGCAUC (DNA:RNA)
RNA: B1 RNA with U26G, G29A, A31C
DNA 1: CAATCTGAATTCCGGTCTCCC
DNA 2: TGGTGGCTACGACGGGATT
B13: CGCCCAU (DNA:RNA)
RNA: B3 RNA with C26G, G28C, A29C, C30A, G31U
DNA 1: CAATCTGAATTCCGGTCTCCC
DNA 2: TGGTGGCTACGACGGGATT
B14: AGCCGAC (DNA:RNA)
RNA: B1 RNA with G25A, U26G, G27C, U30A, A31C
DNA 1: CAATCTGAATTCCGGTCTCCC
DNA 2: TGGTGGCTACGACGGGATT
B15: UCGCCUU (DNA:RNA)
RNA: B1 RNA with G25U, U26C, G29C, A31U
DNA 1: CAATCTGAATTCCGGTCTCCC
DNA 2: TGGTGGCTACGACGGGATT
B16: GGGAAGA (DNA:RNA)
RNA: B1 RNA with U26G, C28A, G29A, U30G
DNA 1: CAATCTGAATTCCGGTCTCCC
DNA 2: TGGTGGCTACGACGGGATT
B17: GGAAGAA (DNA:RNA)
RNA: B1 RNA with U26G, G27A, C28A, U30A
DNA 1: CAATCTGAATTCCGGTCTCCC
DNA 2: TGGTGGCTACGACGGGATT
B18: CGGAAGA (DNA:RNA)
RNA: B3 RNA with C26G, C27G, G28A, C30G, G31A
DNA 1: CAATCTGAATTCCGGTCTCCC
DNA 2: TGGTGGCTACGACGGGATT
B19: GGAGAAA (DNA:RNA)
RNA: B3 RNA with C25G, C26G, C27A, C30A, G31A
DNA 1: CAATCTGAATTCCGGTCTCCC
DNA 2: TGGTGGCTACGACGGGATT
B20: GUCAGAA (DNA:RNA)
RNA: B1 RNA with G27C, C28A, U30A
DNA 1: CAATCTGAATTCCGGTCTCCC
DNA 2: TGGTGGCTACGACGGGATT
B21: GGGAGAA (DNA:RNA)
RNA: B1 RNA with U26G, C28A, U30A
DNA 1: CAATCTGAATTCCGGTCTCCC
DNA 2: TGGTGGCTACGACGGGATT
B22: ACUGGCG (DNA:RNA)
RNA: B3 RNA with C25A, C27U, A29G
DNA 1: CAATCTGAATTCCGGTCTCCC
DNA 2: TGGTGGCTACGACGGGATT
B23: CAGGCCG (DNA:RNA)
RNA: B3 RNA with C26A, C27G, A29C
DNA 1: CAATCTGAATTCCGGTCTCCC
DNA 2: TGGTGGCTACGACGGGATT
B24: CGCGCGC (DNA:RNA)
RNA: B3 RNA with C26G, A29C, C30G, G31C
DNA 1: CAATCTGAATTCCGGTCTCCC
DNA 2: TGGTGGCTACGACGGGATT
B25: GCUUGUC (DNA:RNA)
RNA: B1 RNA with U26C, G27U, C28U, A31C
DNA 1: CAATCTGAATTCCGGTCTCCC
DNA 2: TGGTGGCTACGACGGGATT
B26: GCUUGAG (DNA:RNA)
RNA: B3 RNA with C25G, C27U, G28U, A29G, C30A
DNA 1: CAATCTGAATTCCGGTCTCCC
DNA 2: TGGTGGCTACGACGGGATT
B27: CCGCUGG (DNA:RNA)
RNA: B3 RNA with C27G, G28C, A29U, C30G
DNA 1: CAATCTGAATTCCGGTCTCCC
DNA 2: TGGTGGCTACGACGGGATT
B28: GCGCUGG (DNA:RNA)
RNA: B1 RNA with U26C, G29U, U30G, A31G
DNA 1: CAATCTGAATTCCGGTCTCCC
DNA 2: TGGTGGCTACGACGGGATT
B29: GCUGGUC (DNA:RNA)
RNA: B1 RNA with U26C, G27U, C28G, A31C
DNA 1: CAATCTGAATTCCGGTCTCCC
DNA 2: TGGTGGCTACGACGGGATT
B30: GCCGCGC (DNA:RNA)
RNA: B3 RNA with C25G, A29C, C30G, G31C
DNA 1: CAATCTGAATTCCGGTCTCCC
DNA 2: TGGTGGCTACGACGGGATT
B31: GCUCGUC (DNA:RNA)
RNA: B1 RNA with U26C, G27U, A31C
DNA 1: CAATCTGAATTCCGGTCTCCC
DNA 2: TGGTGGCTACGACGGGATT
B32: CGUUGAG (DNA:RNA)
RNA: B3 RNA with C26G, C27U, G28U, A29G, C30A
DNA 1: CAATCTGAATTCCGGTCTCCC
DNA 2: TGGTGGCTACGACGGGATT
B33: GCUUGAA (DNA:RNA)
RNA: B1 RNA with U26C, G27U, C28U, U30A
DNA 1: CAATCTGAATTCCGGTCTCCC
DNA 2: TGGTGGCTACGACGGGATT
B34: GCGCUUG (DNA:RNA)
RNA: B1 RNA with U26C, G29U, A31G
DNA 1: CAATCTGAATTCCGGTCTCCC
DNA 2: TGGTGGCTACGACGGGATT
B35: GCUCUUG (DNA:RNA)
RNA: B1 RNA with U26C, G27U, G29U, A31G
DNA 1: CAATCTGAATTCCGGTCTCCC
DNA 2: TGGTGGCTACGACGGGATT

Changes are numbered by the printed parent chain; changes in the protein carry UniProt numbers. In all, about 16,000 sequences were measured (“ka relative to ugcaugu”: median about 0.0091, highest 2% from about 0.032 on). The list comes from a sample in which the highest values are over-represented; it also holds similar and randomly drawn sequences.

In the assay the target is T1, RBFOX1 RRM (Homo sapiens, UniProt Q9NWB1 109-208).
T1 sequence: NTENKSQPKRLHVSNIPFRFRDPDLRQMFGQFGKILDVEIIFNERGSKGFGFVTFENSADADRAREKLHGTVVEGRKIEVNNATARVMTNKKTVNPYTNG
Put plainly: EMSA; HiTS-Eq, 1 nM pool, 10 min; buffer printed only for the single-RNA assays: 10 mM Tris pH 7.5, 150 mM NaCl, 3.4 mM EDTA, 0.001% NP-40, 30 C. The settings on record: tags: His6 N-terminal (pET28a); label: 5' 32P. The gist of the method: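 Purified RbFox RRM (wild type or mutant) was equilibrated for 10 min in 50 µL with 1 nM of a 5′-radiolabelled pool of RNA with 7 randomized nucleotides, its flanks annealed to DNA oligonucleotides, across increasing protein concentrations. Free RNA was separated by 8% native PAGE, excised, reverse-transcribed, PCR-barcoded and sequenced on an Illumina HiSeq 2500. Relative association constants came from read-count changes of each variant against the control reaction, normalised to the cognate motif.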
In general terms: A gel shift assay detects complexes by their altered migration in electrophoresis.
On to B1, for which the binding signal is 0.0121 KA relative to UGCAUGU.

Consider B2, for which the binding signal was 0.0142 KA relative to UGCAUGU.

As to B3, the binding signal is 0.0192 KA relative to UGCAUGU.

As for B4, the binding signal is 0.0112 KA relative to UGCAUGU.

Take B5: the binding signal is 0.0122 KA relative to UGCAUGU.

With B6, the binding signal is 0.0114 KA relative to UGCAUGU.

With B7, the binding signal is 0.0114 KA relative to UGCAUGU.

On to B8, for which the binding signal is 0.519 KA relative to UGCAUGU.

Regarding B9, the binding signal is 0.0283 KA relative to UGCAUGU.

Consider B10, for which the binding signal was 0.0317 KA relative to UGCAUGU.

Consider B11, for which the binding signal was 0.0157 KA relative to UGCAUGU.

With B12, the binding signal was 0.0179 KA relative to UGCAUGU.

On to B13, for which the binding signal is 0.00281 KA relative to UGCAUGU.

As for B14, the binding signal was 0.00754 KA relative to UGCAUGU.

Consider B15, for which the binding signal was 0.0126 KA relative to UGCAUGU.

With B16, the binding signal was 0.0349 KA relative to UGCAUGU.

With B17, the binding signal was 0.0149 KA relative to UGCAUGU.

Regarding B18, the binding signal is 0.0191 KA relative to UGCAUGU.

In the case of B19, the binding signal is 0.0138 KA relative to UGCAUGU.

For B20, the binding signal is 0.0136 KA relative to UGCAUGU.

With B21, the binding signal is 0.0327 KA relative to UGCAUGU.

With B22, the binding signal was 0.0166 KA relative to UGCAUGU.

For B23, the binding signal was 0.00997 KA relative to UGCAUGU.

On to B24, for which the binding signal was 0.0126 KA relative to UGCAUGU.

For B25, the binding signal was 0.0386 KA relative to UGCAUGU.

In the case of B26, the binding signal was 0.0353 KA relative to UGCAUGU.

As for B27, the binding signal is 0.0189 KA relative to UGCAUGU.

As for B28, the binding signal is 0.0322 KA relative to UGCAUGU.

Take B29: the binding signal was 0.0255 KA relative to UGCAUGU.

For the molecule B30, the binding signal is 0.0197 KA relative to UGCAUGU.

As for B31, the binding signal was 0.0303 KA relative to UGCAUGU.

In the case of B32, the binding signal was 0.0235 KA relative to UGCAUGU.

In the case of B33, the binding signal was 0.0288 KA relative to UGCAUGU.

For B34, the binding signal was 0.0323 KA relative to UGCAUGU.

In the case of B35, the binding signal is 0.014 KA relative to UGCAUGU.

For the origin of these results see paper PMC9911399, “Two distinct binding modes provide the RNA-binding protein RbFox with extraordinary sequence specificity”.
